Test results as given in the supplement of paper PMC10849652.
Targets with a hit are over-represented here; the source holds about 7,900 in all. About 0.6% of all pairs of compound and target were hits. Unmarked numbers belong to inactive results.

What was measured:
Assay in all cases: log2 fold change, soluble protein after heating vs DMSO (PISA); higher = thermal stabilisation; K562 cells, 10 uM, 30 min; active = over 0.2 and 3.5 SD of the protein, either way, in both replicates (recomputed)
[1] = compound: CC1=C(C=C(C=C1)NC(=O)C2=CC(=CC=C2)C(C)(C)C#N)NC3=CC4=C(C=C3)N=CN(C4=O)C
Summary of the method: (§1)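 Thermal stability values are relative to control samples and come from duplicates. They are expressed as log2 fold changes. For measurement, K562 cells (2×10^6 cells/mL) received 10 μM compound for 30 min, and aliquots were heated for 3 min over 48°C-58°C, pooled, and extracted at 4°C in PBS with 0.5% NP-40. Soluble protein, the supernatant after 21,000xg for 90 min, was quantified by TMTpro 16plex LC-MS/MS with equalised channel sums.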

[2] = compound: CC1=CC=C(C=C1)SC2=C3C=C(SC3=CN=C2)C(=O)N
Summary of the method: as §1

[3] = compound: CC1=NC(=CC=C1)C2=C(N=C(N2)C(C)(C)C)C3=CC4=NC=CN=C4C=C3
Summary of the method: as §1

Nexturastat A = compound: CCCCN(Cc1ccc(C(=O)NO)cc1)C(=O)Nc1ccccc1 [Nexturastat A]
Summary of the method: as §1

[4] = compound: CCCS(=O)(=O)Nc1ccc(F)c(C(=O)c2c[nH]c3ncc(Cl)cc23)c1F
Summary of the method: as §1

[5] = compound: CCCc1cc(C)[nH]c(=O)c1CNC(=O)c1cc(-c2ccnc(N3CCN(C)CC3)c2)cc2c1cnn2C(C)C
Summary of the method: as §1

givinostat = compound: CCN(CC)Cc1ccc2cc(COC(=O)Nc3ccc(C(=O)NO)cc3)ccc2c1 [givinostat]
Summary of the method: as §1

barasertib = compound: CCN(CCCOc1ccc2c(Nc3cc(CC(=O)Nc4cccc(F)c4)[nH]n3)ncnc2c1)CCOP(=O)(O)O [barasertib]
Summary of the method: as §1

[6] = compound: CC[C@@H]1C(=O)N(C)c2cnc(Nc3ccc(C(=O)NC4CCN(C)CC4)cc3OC)nc2N1C1CCCC1
Summary of the method: as §1

volasertib = compound: CC[C@@H]1C(=O)N(C)c2cnc(Nc3ccc(C(=O)N[C@H]4CC[C@H](N5CCN(CC6CC6)CC5)CC4)cc3OC)nc2N1C(C)C [volasertib]
Summary of the method: as §1

epoxomicin = compound: CC[C@H](C)[C@@H](C(=O)N[C@@H]([C@@H](C)O)C(=O)N[C@@H](CC(C)C)C(=O)[C@]1(CO1)C)NC(=O)[C@H]([C@@H](C)CC)N(C)C(=O)C [epoxomicin]
Summary of the method: as §1

[7] = compound: CCn1c(C(=O)N(C2CC2)C2CC2)cc2c3c(ncn3C)c(Nc3cc(C)n(C)n3)nc21
Summary of the method: as §1

[8] = compound: CCn1cc(-c2ccnc3[nH]c(-c4cccc(CN(C)C)c4)cc23)c(-c2ccc(NC(=O)N(C)C)cc2)n1
Summary of the method: as §1

rosiglitazone = compound: CN(CCOC1=CC=C(C=C1)C[C@H]2C(=O)NC(=O)S2)C3=CC=CC=N3 (racemic) [rosiglitazone]
Summary of the method: as §1

[9] = compound: CN1C2=C(C3=C1C(=O)N(N=C3)CC4=CC(=CC=C4)N)SC(=C2)S(=O)C
Summary of the method: as §1

[10] = compound: CN1CCC(CNc2ccc3ncc(-c4cccc(OC(F)(F)F)c4)n3n2)CC1
Summary of the method: as §1

vemurafenib = compound: CCCS(=O)(=O)Nc1ccc(F)c(C(=O)c2c[nH]c3ncc(-c4ccc(Cl)cc4)cc23)c1F [vemurafenib]
Summary of the method: as §1

[11] = compound: CC[C@H](C)N1C=C(C2=C(C=C(C=C21)C3=CN=C(C=C3)N4CCNCC4)C(=O)NCC5=C(C=C(NC5=O)C)C)C
Summary of the method: as §1

[12] = compound: CN(C)CC(=O)Nc1ccc2[nH]c(=O)c3ccccc3c2c1
Summary of the method: as §1

[13] = compound: CC1=C(C=C(C=C1)NC(=O)C2=CC(=CC=C2)N(C)C)NC(=O)C3=CC=C(C=C3)O
Summary of the method: as §1

Sequence of UniProt Q6P9B9 (Q6P9B9 whole entry, looked up): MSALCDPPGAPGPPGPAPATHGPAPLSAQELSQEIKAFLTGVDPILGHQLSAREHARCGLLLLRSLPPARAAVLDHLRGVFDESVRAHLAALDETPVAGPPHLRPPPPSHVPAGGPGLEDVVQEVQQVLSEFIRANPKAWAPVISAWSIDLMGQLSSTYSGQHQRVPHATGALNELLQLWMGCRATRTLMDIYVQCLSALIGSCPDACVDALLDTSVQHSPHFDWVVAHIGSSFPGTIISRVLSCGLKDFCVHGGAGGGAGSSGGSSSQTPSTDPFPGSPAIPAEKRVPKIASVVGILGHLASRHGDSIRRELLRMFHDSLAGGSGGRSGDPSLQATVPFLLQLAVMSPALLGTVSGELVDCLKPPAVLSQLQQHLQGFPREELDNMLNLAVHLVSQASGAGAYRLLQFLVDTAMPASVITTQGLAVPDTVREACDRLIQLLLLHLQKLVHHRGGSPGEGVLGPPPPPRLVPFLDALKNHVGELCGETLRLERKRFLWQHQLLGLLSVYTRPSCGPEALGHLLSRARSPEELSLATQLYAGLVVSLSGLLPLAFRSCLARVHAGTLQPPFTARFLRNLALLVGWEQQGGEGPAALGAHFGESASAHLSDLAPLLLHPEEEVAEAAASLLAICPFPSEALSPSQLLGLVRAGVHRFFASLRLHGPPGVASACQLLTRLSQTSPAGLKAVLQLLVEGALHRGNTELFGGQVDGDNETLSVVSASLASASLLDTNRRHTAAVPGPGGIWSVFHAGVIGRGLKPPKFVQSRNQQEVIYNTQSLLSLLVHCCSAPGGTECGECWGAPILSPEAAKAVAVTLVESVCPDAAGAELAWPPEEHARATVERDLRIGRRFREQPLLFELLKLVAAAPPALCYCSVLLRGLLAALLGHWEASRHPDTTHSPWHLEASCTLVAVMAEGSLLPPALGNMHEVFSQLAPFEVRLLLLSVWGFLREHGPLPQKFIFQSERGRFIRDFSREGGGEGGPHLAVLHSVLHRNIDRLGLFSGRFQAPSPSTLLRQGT
Sequence of UniProt Q71SY5 (Q71SY5 whole entry, looked up): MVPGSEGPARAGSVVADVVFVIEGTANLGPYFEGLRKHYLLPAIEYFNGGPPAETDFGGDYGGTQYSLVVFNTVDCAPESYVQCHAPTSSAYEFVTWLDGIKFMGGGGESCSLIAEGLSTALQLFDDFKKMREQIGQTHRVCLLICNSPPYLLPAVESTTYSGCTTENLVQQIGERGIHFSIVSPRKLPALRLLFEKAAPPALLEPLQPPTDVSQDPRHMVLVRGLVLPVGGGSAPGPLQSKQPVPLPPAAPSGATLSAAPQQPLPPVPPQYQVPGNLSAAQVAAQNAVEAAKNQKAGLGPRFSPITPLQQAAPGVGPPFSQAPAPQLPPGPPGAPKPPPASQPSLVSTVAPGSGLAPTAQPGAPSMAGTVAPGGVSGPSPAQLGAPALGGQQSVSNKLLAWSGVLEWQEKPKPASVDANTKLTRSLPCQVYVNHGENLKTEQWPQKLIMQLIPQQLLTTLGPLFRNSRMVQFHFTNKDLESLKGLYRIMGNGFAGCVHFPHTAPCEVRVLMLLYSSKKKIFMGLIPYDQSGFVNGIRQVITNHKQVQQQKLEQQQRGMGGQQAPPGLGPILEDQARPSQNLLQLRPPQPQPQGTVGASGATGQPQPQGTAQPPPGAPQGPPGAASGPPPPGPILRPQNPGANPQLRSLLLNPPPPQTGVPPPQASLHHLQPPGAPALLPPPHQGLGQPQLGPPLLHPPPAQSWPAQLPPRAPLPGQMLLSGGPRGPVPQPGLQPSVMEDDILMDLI
Sequence of UniProt Q9H3U5 (Q9H3U5 whole entry, looked up): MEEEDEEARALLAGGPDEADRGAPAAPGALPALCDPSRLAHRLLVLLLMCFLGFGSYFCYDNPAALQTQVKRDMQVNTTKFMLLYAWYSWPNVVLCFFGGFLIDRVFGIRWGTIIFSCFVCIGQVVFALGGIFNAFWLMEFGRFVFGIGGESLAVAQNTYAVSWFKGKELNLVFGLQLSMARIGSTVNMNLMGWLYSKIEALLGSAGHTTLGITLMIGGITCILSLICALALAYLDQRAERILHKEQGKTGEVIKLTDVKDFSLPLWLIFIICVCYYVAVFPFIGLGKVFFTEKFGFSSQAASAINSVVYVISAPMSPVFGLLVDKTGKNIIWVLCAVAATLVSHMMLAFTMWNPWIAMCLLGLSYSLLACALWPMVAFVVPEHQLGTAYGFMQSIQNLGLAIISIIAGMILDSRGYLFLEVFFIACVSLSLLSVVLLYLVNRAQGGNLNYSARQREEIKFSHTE
Sequence of UniProt P52333 (P52333 whole entry, looked up): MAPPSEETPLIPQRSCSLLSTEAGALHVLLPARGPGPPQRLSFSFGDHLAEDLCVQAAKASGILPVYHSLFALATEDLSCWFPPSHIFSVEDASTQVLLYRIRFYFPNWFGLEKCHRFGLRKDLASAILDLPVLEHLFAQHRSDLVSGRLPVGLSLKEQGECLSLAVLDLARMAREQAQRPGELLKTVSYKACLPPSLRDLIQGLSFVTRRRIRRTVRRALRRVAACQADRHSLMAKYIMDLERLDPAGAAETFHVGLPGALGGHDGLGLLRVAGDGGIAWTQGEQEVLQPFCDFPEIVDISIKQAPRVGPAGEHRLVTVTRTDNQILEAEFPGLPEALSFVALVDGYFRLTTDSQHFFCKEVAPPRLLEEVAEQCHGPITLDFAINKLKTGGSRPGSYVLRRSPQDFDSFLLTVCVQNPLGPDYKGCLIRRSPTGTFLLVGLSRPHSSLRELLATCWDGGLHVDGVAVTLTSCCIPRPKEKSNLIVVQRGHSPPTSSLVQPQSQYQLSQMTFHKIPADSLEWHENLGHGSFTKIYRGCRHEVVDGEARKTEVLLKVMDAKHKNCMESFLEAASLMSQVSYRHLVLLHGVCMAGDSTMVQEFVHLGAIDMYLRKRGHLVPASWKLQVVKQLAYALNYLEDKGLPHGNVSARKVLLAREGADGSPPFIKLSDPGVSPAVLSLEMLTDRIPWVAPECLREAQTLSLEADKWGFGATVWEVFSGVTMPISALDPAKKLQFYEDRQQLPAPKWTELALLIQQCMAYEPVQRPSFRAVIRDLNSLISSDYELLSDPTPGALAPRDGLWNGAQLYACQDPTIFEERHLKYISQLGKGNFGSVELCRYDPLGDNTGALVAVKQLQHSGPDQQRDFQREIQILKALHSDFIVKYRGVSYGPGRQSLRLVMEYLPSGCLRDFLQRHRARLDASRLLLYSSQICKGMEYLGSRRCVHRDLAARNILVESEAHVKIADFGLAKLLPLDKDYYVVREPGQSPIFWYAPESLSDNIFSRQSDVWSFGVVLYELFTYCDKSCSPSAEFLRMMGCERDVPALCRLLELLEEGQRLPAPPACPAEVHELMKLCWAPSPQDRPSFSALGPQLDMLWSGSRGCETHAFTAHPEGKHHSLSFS
Sequence of UniProt Q9NYL2 (Q9NYL2 whole entry, looked up): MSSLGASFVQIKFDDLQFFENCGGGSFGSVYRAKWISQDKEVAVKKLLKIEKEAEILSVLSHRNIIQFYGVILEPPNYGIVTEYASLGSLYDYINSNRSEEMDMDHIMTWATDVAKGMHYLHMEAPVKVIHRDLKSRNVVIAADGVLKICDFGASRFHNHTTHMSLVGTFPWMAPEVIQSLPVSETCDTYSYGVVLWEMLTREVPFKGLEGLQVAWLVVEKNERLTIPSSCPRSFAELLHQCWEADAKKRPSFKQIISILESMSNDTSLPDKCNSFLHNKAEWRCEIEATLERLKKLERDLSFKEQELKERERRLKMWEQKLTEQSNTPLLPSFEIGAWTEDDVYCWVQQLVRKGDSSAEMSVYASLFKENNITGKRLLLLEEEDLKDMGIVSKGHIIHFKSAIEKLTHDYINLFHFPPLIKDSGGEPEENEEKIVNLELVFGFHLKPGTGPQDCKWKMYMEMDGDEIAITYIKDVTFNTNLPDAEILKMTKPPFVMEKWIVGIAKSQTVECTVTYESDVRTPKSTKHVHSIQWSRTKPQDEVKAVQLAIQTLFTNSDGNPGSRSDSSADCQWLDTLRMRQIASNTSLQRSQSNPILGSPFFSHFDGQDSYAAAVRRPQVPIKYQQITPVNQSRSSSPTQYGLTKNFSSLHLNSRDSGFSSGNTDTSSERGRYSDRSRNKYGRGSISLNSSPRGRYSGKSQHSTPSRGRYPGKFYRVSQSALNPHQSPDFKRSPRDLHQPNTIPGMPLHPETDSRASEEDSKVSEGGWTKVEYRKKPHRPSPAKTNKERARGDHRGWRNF
Sequence of UniProt Q7L590 (Q7L590 whole entry, looked up): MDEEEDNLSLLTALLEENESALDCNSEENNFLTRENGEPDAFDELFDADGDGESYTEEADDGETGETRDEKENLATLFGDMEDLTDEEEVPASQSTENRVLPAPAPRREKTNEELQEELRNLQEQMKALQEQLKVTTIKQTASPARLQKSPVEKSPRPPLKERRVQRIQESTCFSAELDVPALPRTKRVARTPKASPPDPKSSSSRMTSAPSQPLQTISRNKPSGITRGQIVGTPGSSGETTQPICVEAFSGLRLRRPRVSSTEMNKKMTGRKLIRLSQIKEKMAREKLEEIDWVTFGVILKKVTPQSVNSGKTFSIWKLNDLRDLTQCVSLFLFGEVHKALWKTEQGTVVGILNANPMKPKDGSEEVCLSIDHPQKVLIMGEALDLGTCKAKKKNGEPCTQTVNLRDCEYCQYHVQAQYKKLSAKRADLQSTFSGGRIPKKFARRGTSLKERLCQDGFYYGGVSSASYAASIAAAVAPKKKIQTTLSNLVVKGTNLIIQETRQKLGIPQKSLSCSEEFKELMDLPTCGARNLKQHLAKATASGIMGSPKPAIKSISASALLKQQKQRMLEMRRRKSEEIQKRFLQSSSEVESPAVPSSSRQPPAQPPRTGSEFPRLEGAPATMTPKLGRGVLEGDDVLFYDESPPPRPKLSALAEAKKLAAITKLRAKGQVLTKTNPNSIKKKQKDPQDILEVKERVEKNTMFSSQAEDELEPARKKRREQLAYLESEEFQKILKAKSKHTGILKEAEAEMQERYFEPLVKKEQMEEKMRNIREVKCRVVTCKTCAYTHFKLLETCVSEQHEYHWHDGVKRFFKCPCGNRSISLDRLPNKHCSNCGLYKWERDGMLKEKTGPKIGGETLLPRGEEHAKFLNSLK

Target	log2 fold change [1]	log2 fold change [2]	log2 fold change [3]	log2 fold change (Nexturastat A)	log2 fold change [4]	log2 fold change [5]	log2 fold change (givinostat)	log2 fold change (barasertib)	log2 fold change [6]	log2 fold change (volasertib)	log2 fold change (epoxomicin)	log2 fold change [7]	log2 fold change [8]	log2 fold change (rosiglitazone)	log2 fold change [9]	log2 fold change [10]	log2 fold change (vemurafenib)	log2 fold change [11]	log2 fold change [12]	log2 fold change [13]
KCNK5 (UniProt O95279)	-0.114	0.195	0.084	0.106	0.1	0.157	-0.319	0.097	-0.042	-0.174	0.046	0.004	0.047	0.179	0.223	-0.073	–	–	–	–
MFSD11 (UniProt O43934)	-0.171	0.038	0.013	-0.097	0.039	-0.02	–	0.013	-0.244	0.021	0.03	–	0.021	-0.006	-0.026	-0.345 (active)	-0.012	-0.108	0.017	–
KLHL18 (UniProt O94889)	-0.068	0.003	–	-0.099	-0.051	0.06	-0.049	0.11	0.075	-0.178	0.36 (active)	-0.038	-0.01	-0.019	0	0.034	-0.05	-0.123	-0.073	-0.009
ITM2B (UniProt Q9Y287)	0.01	0.036	-0.046	-0.05	-0.016	-0.482	0.001	0.076	-0.022	0.182	0.028	0.001	–	0.057	-0.197	–	-0.101	-0.112	-0.036	-0.052
MED25 isoform 3 (UniProt Q71SY5)	-0.033	-0.012	-0.014	–	0.05	-0.083	0.105	0.019	0.057	-0.051	–	-0.076	-0.203	0.018	-0.155	-0.043	0.141	0.027	0.096	0.022
IGFBP3 isoform 2 (UniProt P17936)	-0.187	0.1	0.205	0.204	0.076	–	–	–	–	-0.507	-0.251	–	0.075	–	0.199	-0.555	0.031	–	-0.238	–
MFSD1 isoform 6 (UniProt Q9H3U5)	0.056	-0.046	–	-0.106	-0.059	0.021	0.008	0.041	-0.022	0.053	0	-0.023	-0.069	-0.016	–	-0.012	-0.053	-0.01	-0.025	-0.008
LUM (UniProt P51884)	-0.011	0.042	0.061	-0.008	-0.266	–	-0.108	–	0.076	0.225	-0.145	0.2	–	–	0.054	–	0.069	-0.269	-0.167	0.403
ITM2C (UniProt Q9NQX7)	0.096	0.187	–	0.084	-0.014	–	0.09	0.057	–	-0.312	-0.149	-0.096	-0.104	0.069	0.125	0.218	0.006	0.049	-0.046	0.004
KMT2C isoform 3 (UniProt Q8NEZ4)	-0.053	–	–	-0.046	–	-0.033	0.011	-0.003	-0.908 (active)	–	-0.004	0.009	0.031	0.009	0.026	-0.337 (active)	-0.103	-0.02	0	-0.07
MARK2 (UniProt E9PC69)	-0.011	0.094	0.06	0.025	-0.034	–	0.132	0.034	0.044	-0.469	0.023	-0.137	–	-0.014	0.187	–	-0.005	0.086	-0.028	-0.018
JAK3 (UniProt P52333)	-0.002	0.066	0.099	-0.478 (active)	-0.029	0.016	-0.16	0.016	–	-0.075	-0.033	0.081	0.128	0.011	-0.01	0.012	-0.032	0.09	-0.042	-0.056
LYN isoform 2 (UniProt P07948)	0.056	-0.079	-0.079	0.376	-0.296	–	-0.168	–	–	-0.003	0.246	0.076	–	–	–	–	0.095	0.036	0.007	–
LPGAT1 (UniProt Q92604)	-0.077	0.034	0.077	0.036	0.086	-0.033	0.064	0.068	-0.206	-0.401 (active)	0.015	-0.128	–	0.012	-0.029	–	0.018	0.063	0.051	0
INTS5 (UniProt Q6P9B9)	0.091	0.026	0.042	0.01	0.074	0.122	0.038	0.015	–	-0.152	0.052	-0.046	–	0.212	-0.133	–	0.087	0.049	-0.003	-0.061
MAP3K20 isoform 2 (UniProt Q9NYL2)	-0.375 (active)	-0.038	0.295	0.16	0.044	-0.017	0.003	–	–	-0.1	-0.03	0.018	–	–	–	–	–	-0.067	–	–
LMBRD1 (UniProt Q9NUN5)	0.073	0.023	–	-0.034	-0.057	-0.077	0.05	-0.039	-0.073	0.032	0.065	-0.01	-0.015	-0.016	0.133	-0.351	-0.101	0.015	0.015	0.02
MASTL (UniProt Q96GX5)	0.032	–	-0.056	-0.149	–	-0.032	-0.038	-0.013	-0.02	–	0.113	-0.048	–	-0.006	0.081	–	-0.028	0.045	-0.143	0.187
MCM10 (UniProt Q7L590)	0.209	0.166	0.155	0.028	0.217	-0.037	-0.065	-0.012	-0.074	0	0.148	0.069	-0.037	-0.164	–	0.096	-0.016	-0.034	-0.023	–
